The text below walks through data of PubChem BioAssay AID1347430 (National Center for Advancing Translational Sciences (NCATS), 2020).

Several values for one entry are separate records, joined by “and”; a condition that tells them apart may be missing. Identical values can stand only once. Among all 91,000 compounds or so, about 130 (0.14%) were called active. Another 3% or so got no clear call; they are omitted. Calls come from the whole dose curve; as a rule, active = well fitted inhibition curve with a large enough effect; inconclusive = small, poorly fitted or top-dose-only effect; inactive = flat fitted curve, though single readings scatter. Many of the other results were omitted from the sample, so actives are more common in it than they were. Some structures have more than one record in an assay (separate samples or runs), and their calls can disagree.
% is set by controls: 0 for no effect and ±100 for the full control effect; potency is the fitted concentration of half-maximal effect.

The subject of this assay is Uracil-DNA glycosylase. Nature of the assay: Primary qHTS assay for inhibitors of Activation Induced Cytidine Deaminase (AID): UDG Counterscreen signal. Note: nearly all actives have a fitted effect of over 65% in size. The note with it: FRET deamination/UDG coupled assay, UDG read, 4 h; series mostly up to 115 µM; activity change, negative = inhibition: at the top concentration. From the text:
Assay Provider (PI) Patricia Gearhart Ph.D.
National Institute on Aging
National Institute of Health (NIH), Bethesda, MD
Assay Provider (PI) Rahul Kohli Ph.D.
Perelman School of Medicine
University of Pennsylvania, Philadelphia, PA
Activation-Induced Deaminase (AID) is a cytosine deaminase which converts cytosine into uracil within stretches of ssDNA. The presence of uracil in DNA initiates a cascade of mutagenic DNA repair to introduce point mutations and DNA double strand breaks. Specific targeting of AID to the immunoglobulin heavy chain loci (Igh) promotes mutagenesis in the antibody variable region for somatic hypermutation (SHM) or switch regions leading to class switch recombination (CSR). However, AID also plays a role in accumulating unnecessary mutations across the genome. Mis-targeting of AID results in the initiation of tumor development and leads to greater drug resistance among cancer cells when continually expressed. To identify an AID inhibitor, a small molecule library will be screened in collaboration with NCATS core facility at NIH. To confirm biological function, inhibitors will be examined in an in vitro murine B-cell activation assay and subsequent secondary validation screens. Top molecules will be further screened to identify inhibitory efficacy against a wild type primary splenocytes assay. Using these approaches, we hope to identify a small molecule with great efficacy and low toxicity for use as a molecular probe to further characterize AID's intricacies, or even as a therapeutic.
A FRET based analysis of cytosine deamination, was developed to identify potential inhibitors of AID catalytic activity. This screen has two signal output, Read 1 evaluates the AID inhibition response. The second readout (Read 2) evaluates UDG response and is uses as a counterscreen to exclude false positive inhibitors. Inhibition in AID and inactivity in the UDG signal is the desired outcome for this assay.
SEQUENCE No. (e.g., 1, 2, 3, etc.); […] (e.g., Cells, Incubation, Reagent, etc.); VALUE; DESCRIPTION
1a; Reagent; 3 uL; [4/3x] 1 uM AID/2.67 U/mL UDG
1b; Reagent; 3 uL; 2 U/mL UDG
1c; Reagent; 3 uL; 1 uM AID
2a; Compound; 46 nL; Follow-up plates (0.64 uM - 10 mM)
2b; Control; 46 nL; ATA ([…] - 10 mM)
3; Time; 10 min; incubation at room temperature
5; Time; 4 hr; incubation at room temperature
6; Reagent; 4 uL; [2x] 250 mM NaOH
7; Time; 15 sec; centrifuge at 1000 rpm
8; Time; 30 min; incubation at room temperature
9a; Detection; fluorescence (Read 1: AID); EnVision (PerkinElmer) plate reader, 540 excitation and 590 emission filters
9b; Detection; fluorescence (Read 2: UDG); EnVision (PerkinElmer) plate reader, 560 excitation and 665 emission filters
NOTES (numbers refer to sequence above)
1a; Reagents were dispensed in a medium-binding black solid-bottom Greiner plates (789176F) using a BioRptr liquid dispenser. Dispense 3 uL of [4/3x] 1 uM AID (provided by Kohli lab) and [4/3x] 2 U/mL UDG (NEB M0280L) into columns 1, 2, 5 to 48.
1b; Dispense 3 uL of [4/3x] 2 U/mL UDG into column 3.
1c; Dispense 3 uL of [4/3x] 1 uM AID into column 4.
2a; Compound (7-points [uM] (0.64; 3.2; 16; 80; 400; 2,000; 10,000; 20,000) double pin-transferred (Dip Factor = 2) using the Kalypsys (Wako USA) pintool equipped with a 1536 pinhead for a final concentration range of 7.32 nM - 114 uM.
2b; 10 mM Aurintricarboxylic Acid (Sigma A1895) (ATA, 8-point, n = 2, 1:2.5 dilution in column 2) double pin-transferred (Dip Factor = 2) using the Kalypsys (Wako USA) pintool equipped with a 1536 pinhead for a [final] range of 186 nM - 114 uM.
3; Room temperature incubation.
4; Dispense 1 uL of substrate mixture from the Kohli lab [4x] […] DJC20 and [4x] 250 nM DJC23 into columns 1 to 48 .
5; Room temperature incubation.
6; Dispense 4 uL of substrate mixture [2x] 250 mM NaOH into columns 1 to 48.
7; Centrifugation step to remove bubbles.
8; Room temperature incubation
9a; Fluorescence signal (column label AID) was read using the EnVision plate reader. […]
In general terms: In qHTS, concentration-response curves come from the screen itself.
For `COc1cc(Br)cc2cc(-c3nc(-c4nonc4N)no3)c(=O)oc12`, the “activity change, negative = inhibition” value is -7.39% (inactive). The same measure, in the same setting: in the case of `COc1ccc(C(=O)Oc2ccc(Cl)cc2C)c(OC)c1` it was 0.0357% (inactive). On to `O=S(=O)(CCN1CCN(c2cnccn2)CC1)c1ccccc1`, for which the “activity change, negative = inhibition” value was 5.91% (inactive). The same measure, in the same setting: in the case of `Nc1ccc(C(=O)O)cn1` it was -0.258% (inactive); in that of `CCCn1nc(C(=O)OCC(N)=O)c2ccccc2c1=O`, 2.78% (inactive). Regarding `O=C(CCC1CCCC1)NCCc1cccnc1`, the “activity change, negative = inhibition” value is -8.17% (inactive). The same measure, in the same setting: in the case of `Fc1cccc(CSc2nnc(-c3ccccc3F)n2C2CC2)c1` it was 0.268% (inactive); in that of `CCOC(=O)c1cc(-c2ccc(S(=O)(=O)N3CCN(c4cc(Cl)ccc4C)CC3)s2)on1`, -3.8% (inactive); in that of `CC(=O)N(Cc1ccc2[nH]ccc2c1)C1CC1`, 12.3% (inactive).

For `O=C(NCc1coc(-c2cccs2)n1)c1cccc(C(F)(F)F)c1`, the “activity change, negative = inhibition” value is -14.5% (inactive). As to `Cc1ccc(C)c(S(=O)(=O)N2CCN(C(=O)CCc3ncc(-c4ccc(F)cc4F)o3)CC2)c1`, the “activity change, negative = inhibition” value was -8.7% (inactive).

Turning to `COc1cc(/C=N/O)ccc1O`, the “activity change, negative = inhibition” value is 0.299% (inactive).

For `COc1ccccc1Oc1c(C)oc2cc(OC(=O)c3ccc4c(c3)OCO4)ccc2c1=O`, the “activity change, negative = inhibition” value was 12.7% (inactive).

For the compound `Cc1cnc(NC(=O)c2nc(C)n(-c3ccc(Cl)cc3)n2)s1`, the “activity change, negative = inhibition” value was -1.14% (inactive). Same read-out and setting: in the case of `CC(c1nc(C(C)(C)C)no1)N(C)Cc1ccc2c(c1)OCO2` (centres undefined) it was 4.82% (inactive); in that of `CCOC(=O)c1noc2nc(C)nc(Nc3ccc(CC)cc3)c12`, -1.12% (inactive); in that of `Cc1scc(C(=O)NCCC2=CCCCC2)c1C`, -2.73% (inactive). On the same count and under the same terms, in the case of `CNC(=O)C1CCN(Cc2csc(-c3ccc(C(F)(F)F)cc3)n2)CC1` it was -2.96% (inactive); in that of `CC(C)Cc1nc(NCc2ccncc2)c(C#N)c2c1CCCC2`, 4.28% (inactive). The same measure, in the same setting: under `Cc1ccc(CNC(=O)c2ccc(=O)[nH]c2)s1` stands -0.737% (inactive); under `CN(C)c1ccc(NC(=O)CCC2CCCC2)cc1`, -8.67% (inactive); under `O=C(CCc1cccs1)NCC1CC1`, -9.5% (inactive).

For the compound `O=C(CSc1ncnc2ccccc12)Nc1ccc(Cl)c(C(F)(F)F)c1`, the “activity change, negative = inhibition” value is -1.99% (inactive). Same read-out and setting: under `CC(C)(C)C(=O)NCCCC(=O)NCc1cccnc1` stands -10.4% (inactive); under `CNc1c(NC(=O)Nc2ccccc2F)c(=O)oc2ccccc12`, 35.6% (inactive).

On to `Fc1ccc(/C=N/N=C/c2ccc(F)cc2F)c(F)c1`, for which the “activity change, negative = inhibition” value is 0.601% (inactive). Still for that read-out and setting: under `CC(Oc1ccc(/C=C(/C#N)c2nc3ccccc3[nH]2)cc1)C(=O)O` (centres undefined) stands -8.6% (inactive); under `COc1cccc(NC(=O)C2(C#N)CCCC2)c1`, -4.53% (inactive). Same read-out and setting: in the case of `O=C(CCc1c[nH]c2ccccc12)N1CC=C(c2ccccc2)CC1` it was -12.6% (inactive); in that of `Cc1c(-c2ccccc2)[o+]c2ccccc2c1C#Cc1ccccc1`, -12.2% (inactive). Turning to `CSc1ccc(Cl)c(C(=O)Nc2ccc(F)c(F)c2)c1`, the “activity change, negative = inhibition” value was 1.41% (inactive).

Regarding `CN(Cc1ccc(C(C)(C)C)cc1)C(=O)C1CCN(C(=O)/C=C/c2ccccc2)CC1`, the “activity change, negative = inhibition” value is 1.65% (inactive).

Consider `O=C(CCn1ccc2ccccc21)N1CCN(S(=O)(=O)c2ccccc2)CC1`, for which the “activity change, negative = inhibition” value was -11.7% (inactive).

Turning to `FC(F)(F)c1cccc(Oc2ncnc3sc(-c4ccccc4)cc23)c1`, the “activity change, negative = inhibition” value is -7.76% (inactive). Consider `CC1CCN(C(=O)CSc2nnc(-c3ccco3)n2N)CC1`, for which the “activity change, negative = inhibition” value was 3.21% (inactive). Same read-out and setting: under `COc1ccc(N(CC(=O)N2CCN(C)CC2)S(=O)(=O)c2ccccc2)cc1Cl` stands 0% (inactive); under `CCCC(=O)Nc1ccccc1N1CCN(Cc2nc3ccccc3n2C)CC1`, -1.83% (inactive). The same measure, in the same setting: in the case of `O=C(CCC1CCCCC1)Nc1cccc(F)c1` it was -0.33% (inactive). For `COCC(=O)N(Cc1cccs1)C1CC1`, the “activity change, negative = inhibition” value was -5.11% (inactive).

Consider `C/C(=N/Nc1ccnc2cc(Cl)ccc12)c1cccc(N)c1`, for which the “activity change, negative = inhibition” value was -26.9% (inactive). Still for that read-out and setting: in the case of `CCC(CC)C(=O)Nc1cccc(F)c1` it was -3.56% (inactive).

Regarding `CC(C)(C)C(=O)NCC(=O)O`, the “activity change, negative = inhibition” value was -1.68% (inactive). Same read-out and setting: under `CCCCCn1nc(C(=O)Nc2nccs2)c2ccccc2c1=O` stands -2.82% (inactive); under `CCc1nn2c(=O)cc(CN3CCCCC3C)nc2s1` (centres undefined), -6.52% (inactive); under `NS(=O)(=O)c1ccc(CCNc2ncnc3c2cnn3-c2ccccc2Cl)cc1`, -2.13% (inactive). Still for that read-out and setting: in the case of `O=C(O)c1ccc(CSc2cccc(Cl)c2)cc1` it was -2.1% (inactive); in that of `COc1ccc(COC(=O)C2CCN(S(=O)(=O)c3c(Cl)cccc3Cl)CC2)cc1F`, 3.16% (inactive); in that of `COc1ccc(-c2nc3ccccc3o2)cc1NC(=O)c1ccc(Cl)cc1`, 5.28% (inactive).

Regarding `O=C(COC(=O)c1cnc2ccccc2n1)NC12CC3CC(CC(C3)C1)C2`, the “activity change, negative = inhibition” value was 7.71% (inactive).

For `COc1cc(CNC(=O)C(C)Oc2ccccc2)ccn1` (centres undefined), the “activity change, negative = inhibition” value was 2.82% (inactive). Turning to `O=C(c1ccc2c(c1)N(Cc1ccccc1)C(=O)c1ccccc1S2=O)N1CCC2(CC1)OCCO2` (centres undefined), the “activity change, negative = inhibition” value was 1.58% (inactive). Turning to `CC(C)c1cccc(C(C)C)c1-n1ccnc1`, the “activity change, negative = inhibition” value was 0.0082% (inactive). Take `Cc1cccc(N(CCC(N)=O)C(=O)c2ccc(C#N)cc2)c1`: the “activity change, negative = inhibition” value was -1.04% (inactive).

On to `C/C=C/Cn1c(=O)c2c(nc(-n3nc(C)cc3C)n2CC)n(C)c1=O`, for which the “activity change, negative = inhibition” value is -7.1% (inactive). Still for that read-out and setting: in the case of `Cc1ccc(-n2ncc3c(NCCCn4ccnc4)ncnc32)cc1Cl` it was -13.3% (inactive). As to `Cn1nc(C(=O)Nc2ccc(C(F)(F)F)cc2)c2ccccc2c1=O`, the “activity change, negative = inhibition” value was -3.73% (inactive).

Consider `CC(=O)c1ccc2[nH]c(C(=O)O)cc2c1`, for which the “activity change, negative = inhibition” value was -0.705% (inactive). `Clc1cccc(-n2ncc3c(NCCc4ccccc4)ncnc32)c1`: the Potency entry was “inactive and 89.1 µM (active)”. Consider `O=C(CCc1ccncc1)Nc1ccccc1`, for which the “activity change, negative = inhibition” value was -0.596% (inactive).
